About 79,000 compounds went through this panel and 15% of them were active in at least one assay; those are over-represented in the sample as a whole. Values without a mark were called inactive. The source made the active and inactive calls. Rule as the data show it: active = growth inhibition above about 70%; inactive = the rest.
Key:
[1] = NCI Yeast Anticancer Drug Screen. Data for the rad50 strain (AID 155);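 also: 0% = growth of vehicle-only cultures of the same strain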; conditions: S. cerevisiae rad50 strain growth inhibition, hits give high values
Method in brief: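 Cells are treated with compound, grown, and their growth is then scored against vehicle-only cultures of the same repair-deficient yeast strain.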

[2] = NCI Yeast Anticancer Drug Screen. Data for the mec2-1 strain (AID 157); conditions: S. cerevisiae mec2-1 strain, hits give high values
Method in brief: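 Readout is yeast growth inhibition, normalised to vehicle-treated controls, in the mec2-1 strain exposed to compound.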

[3] = NCI Yeast Anticancer Drug Screen. Data for the sgs1 mgt1 strain (AID 161);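 also: 0% = growth of cultures given vehicle only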; conditions: S. cerevisiae sgs1 mgt1 strain, hits give high values
Method in brief: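 Percent growth inhibition was derived by comparing compound-exposed mutant yeast with vehicle-exposed cultures. The strain carries alterations in DNA damage repair.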

[4] = NCI Yeast Anticancer Drug Screen. Data for the cln2 rad14 strain (AID 165);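 also: 0% = growth equal to vehicle treated cultures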; conditions: S. cerevisiae cln2 rad14 strain, hits give high values
Method in brief: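 Relative to vehicle controls, growth inhibition of compound-treated cln2 rad14 yeast was recorded.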

[5] = NCI Yeast Anticancer Drug Screen. Data for the bub3 strain (AID 167); conditions: S. cerevisiae bub3 mutant strain, hits give high values
Method in brief: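 Part of a panel of yeast mutants defective in DNA damage repair or cell cycle regulation. Each strain is grown with compound, and inhibition is calculated relative to solvent-treated cultures.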

[6] = NCI Yeast Anticancer Drug Screen. Data for the mlh1 rad18 strain (AID 175); conditions: S. cerevisiae mlh1 rad18 strain growth inhibition, hits give high values
Method in brief: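 Test agents were incubated with a yeast strain of defined genotype (DNA damage repair defect). Inhibition of growth was derived by comparison with vehicle-exposed cultures.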

[7] = at 5.0 µM (retest, dose inferred, filed as 0.5)
[8] = at 50.0 µM (retest, dose inferred, filed as 5.0)

| Structure (SMILES) | growth inhibition [1, 7] | growth inhibition [1, 8] | growth inhibition ([1]; at 50.0 µM) | growth inhibition [2, 7] | growth inhibition [2, 8] | growth inhibition ([2]; at 50.0 µM) | growth inhibition [3, 7] | growth inhibition [3, 8] | growth inhibition ([3]; at 50.0 µM) | growth inhibition [4, 7] [%] | growth inhibition [4, 8] | growth inhibition ([4]; at 50.0 µM) | growth inhibition [5, 7] | growth inhibition [5, 8] | growth inhibition ([5]; at 50.0 µM) | growth inhibition [6, 7] | growth inhibition [6, 8] | growth inhibition ([6]; at 50.0 µM) |
| --- | --- | --- | --- | --- | --- | --- | --- | --- | --- | --- | --- | --- | --- | --- | --- | --- | --- | --- |
| CC(C)c1ccc(O)c(Cc2cc(C(C)C)ccc2O)c1 | 42% | 98% (active) | 98.2% (active) | 23% | 98% (active) | 98.3% (active) | 20% | 99% (active) | 96.7% (active) | 20 | 98% (active) | 97.1% (active) | 20% | 99% (active) | 98.6% (active) | 64% | 98% (active) | 97.5% (active) |
| C=C(Br)CN(CC)CC | -151% | -185% | -16.6% | -48% | -54% | -15.7% | -64% | -67% | -5.55% | -51 | -63% | 11.7% | -69% | -72% | -0.5% | -130% | -170% | -3.5% |
| CC(C=O)=C(c1ccccc1)c1ccccc1 | -147% | -157% | 23.8% | -50% | -56% | 24.6% | -57% | -64% | 49.2% | -54 | -56% | 23.8% | -62% | -74% | 0.3% | -115% | -111% | 28.4% |
| CC(C)(C)C(NO)C(O)N1CCCCC1 (configuration not stated) | -155% | -141% | 20.2% | -53% | -52% | 6.25% | -59% | -63% | 17.1% | -63 | -57% | 50% | -69% | -73% | -4% | -118% | -105% | 12.4% |
| CC(C)c1cc(=O)c2cc3[nH]c4ccccc4c3cc2[nH]1 | -2% | 92% (active) | 49.9% | -2% | 87% (active) | 52.8% | -69% | 96% (active) | 50.9% | -18 | 81% (active) | 68.5% | -2% | 94% (active) | 10.6% | -9% | 86% (active) | 54.2% |
| CS/C(=N\C(=S)Nc1ccccc1)Nc1ccccc1 | 0% | 95% (active) | 99.2% (active) | 25% | 94% (active) | 99.4% (active) | 38% | 97% (active) | 96.3% (active) | 22 | 96% (active) | 97.3% (active) | 34% | 98% (active) | 99% (active) | 22% | 95% (active) | 98.1% (active) |
| NNc1ccc2ccccc2n1 | -4% | 98% (active) | 87.5% (active) | 1% | 93% (active) | 52.5% | 3% | 99% (active) | 46.2% | 6 | 52% | 86.9% (active) | 14% | 99% (active) | 93.2% (active) | 19% | 99% (active) | 93.4% (active) |
| O=C(CCN1CCN(c2cccc(Cl)c2)CC1)N1CCc2c([nH]c3ccccc23)C1c1cccnc1 (configuration not stated) | 17% | 17% | 90.4% (active) | 10% | 10% | 92% (active) | 8% | 8% | 90.4% (active) | 9 | 9% | 92% (active) | 8% | 8% | 91.3% (active) | 23% | 23% | 89.7% (active) |
| Cc1cc(Br)cc(C(=O)Cl)c1O | -159% | -90% | 32.5% | -51% | -24% | 22% | -68% | -54% | 30.2% | -69 | -11% | 28.7% | -74% | -47% | 5.9% | -150% | -67% | 34.7% |
| COc1ccc2nc3cccc([N+](=O)[O-])c3c(NCCO)c2c1 | 75% (active) | 95% (active) | 86.6% (active) | 78% (active) | 98% (active) | 90% (active) | 82% (active) | 96% (active) | 87.8% (active) | 68 | 97% (active) | 87.2% (active) | 24% | 86% (active) | 86.9% (active) | 77% (active) | 96% (active) | 87.8% (active) |
| COC(=O)c1nc(=S)[nH]c(C(=O)OC)c1C(=O)c1ccc(O)c(OC)c1 | -6% | 95% (active) | 98.5% (active) | -7% | 97% (active) | 78.3% (active) | -16% | 96% (active) | 98.4% (active) | -4 | 90% (active) | 47% | 1% | 96% (active) | 84.3% (active) | 7% | 97% (active) | 96.3% (active) |
| C[C@@H]1CN(CC2COc3ccccc3O2)[C@@H](C)CN1CC1COc2ccccc2O1 (some centres not stated) | 63% | 80% (active) | 86.8% (active) | 74% (active) | 86% (active) | 84.3% (active) | 84% (active) | 98% (active) | 97.4% (active) | 52 | 65% | 92.8% (active) | 52% | 77% (active) | 84.7% (active) | 82% (active) | 94% (active) | 94.5% (active) |
| CC1C(=O)C(C)C(c2ccccc2)N(C)C1c1ccccc1 (configuration not stated) | 81% (active) | 98% (active) | 99% (active) | 42% | 99% (active) | 99.1% (active) | 81% (active) | 98% (active) | 99.3% (active) | 31 | 98% (active) | 99% (active) | 42% | 95% (active) | 99.4% (active) | 63% | 98% (active) | 99.1% (active) |
| Clc1nc(Cl)c(Cl)c(-c2ccccc2)n1 | 35% | 75% (active) | 90.3% (active) | 29% | 70% (active) | 92.7% (active) | 18% | 77% (active) | 89% (active) | 17 | 73% (active) | 84.8% (active) | 12% | 86% (active) | 85% (active) | 55% | 77% (active) | 87.3% (active) |
| COc1ccc(C(=O)C(Br)CS(=O)(=O)c2ccc(C)cc2)cc1 (configuration not stated) | 56% | 99% (active) | 99% (active) | 36% | 99% (active) | 99.4% (active) | 71% (active) | 99% (active) | 99.4% (active) | 18 | 98% (active) | 97.8% (active) | 47% | 98% (active) | 99.1% (active) | 48% | 98% (active) | 99% (active) |
| CCCC(=O)Oc1c(Br)cc(Br)cc1Br | -1% | 17% | 21.6% | -4% | 7% | 21.3% | -4% | 7% | 19.1% | -6 | -19% | 44.9% | 1% | 19% | 45.5% | -1% | 12% | 20.6% |
| Cc1cc(NC(=S)SCc2ccc(F)cc2)c([N+](=O)[O-])cc1C | 57% | 98% (active) | 98.7% (active) | 36% | 99% (active) | 98.8% (active) | 87% (active) | 99% (active) | 98.5% (active) | 19 | 97% (active) | 98.8% (active) | 48% | 92% (active) | 99% (active) | 94% (active) | 98% (active) | 99.1% (active) |
| [CH3][Sn]1([CH3])[O]C(=O)CCN=Cc2c(ccc3ccccc23)[O][Sn]([CH3])([CH3])[O]C(=O)CCN=Cc2c(ccc3ccccc23)[O]1 | 57% | 98% (active) | 90.6% (active) | 61% | 99% (active) | 92.8% (active) | 82% (active) | 99% (active) | 93% (active) | 24 | 99% (active) | 91.7% (active) | 84% (active) | 98% (active) | 92.3% (active) | 93% (active) | 99% (active) | 89.8% (active) |
| CC1=NOC(=O)/C1=C/c1ccc(Cl)c(Cl)c1 | -2% | 70% (active) | 31.9% | 10% | 20% | 36.7% | -11% | 31% | 52.5% | 8 | 61% | 2.1% | -3% | 71% (active) | 33.9% | -10% | 45% | 43.1% |

Source: PubChem BioAssay (NCI)
